Source: PubChem BioAssay AID488890 (Southern Research Specialized Biocontainment Screening …, 2010)
In all, about 320,000 compounds went through this assay and about 1,300 (0.41%) were called active. About 3% were inconclusive and are not listed. No rule for the calls is given here. The list is a sample of the results. Entries with a potency or affinity are not part of this list.

Assay: growth inhibition of non-replicating M. tuberculosis (AID 488890);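 also: plate controls were DMSO cells for no effect and high antibiotic wells for full effect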
Conditions: Mycobacterium tuberculosis non-replicating, at 25 µM, stronger effect = higher value
In the case of `CSc1cccc(CN2CCC(Oc3ccc(C(=O)N4CCCCC4)cc3)CC2)c1`, the inhibition is reported as 64.2%.
Compound `CCOC(=O)c1c(NC(=O)CSc2nc3cc(Cl)ccc3s2)sc(C(C)=O)c1C` has an inhibition of 2.44%.
Compound `Cc1ccc(/C=N/NC(=O)c2nnn(-c3nonc3N)c2CN(C)C)o1` has an inhibition of -3.62%.
In the case of `NC(=O)COc1c(-c2ccc(Br)o2)oc2ccccc2c1=O`, the inhibition is reported as -1.98%.
Work on `O=C(Oc1c(-c2ccccc2)oc2ccccc2c1=O)c1ccccc1` yielded an inhibition of 26.1%.
In the case of `N#Cc1c(OCC(=O)c2ccccc2)nc2c(c1-c1ccco1)CCc1ccccc1-2`, the inhibition is reported as -14.7%.
`NC(=O)Cc1nc(-c2ccc(F)cc2)cs1` showed an inhibition of 8.71%.
Work on `Cc1ccc(NCC(=O)c2ccc([N+](=O)[O-])cc2)cc1` yielded an inhibition of 68%.
In the case of `Cc1ccc(C(=O)CNc2cccc([N+](=O)[O-])c2)cc1`, the inhibition is reported as 11.3%.
Compound `O=C(NC(=S)Nc1cccc(F)c1)c1cccc([N+](=O)[O-])c1` has an inhibition of 74%.
With `O=C(CNc1cccc2ccccc12)c1ccc([N+](=O)[O-])cc1` the inhibition was 73.1%.
In the case of `CCOC(=O)C1=C(C)N(CCCC(=O)O)C(=O)NC1c1ccccc1Cl` (centres undefined), the inhibition is reported as 0.44%.
For `CCOC(=O)C(C)/C(C)=N\Nc1ccc([N+](=O)[O-])cc1[N+](=O)[O-]` (centres undefined), the inhibition was -5.18%.
Work on `CCCC1CC(c2csc(N)n2)CCO1` (centres undefined) yielded an inhibition of -0.79%.
With `COc1ccc(OC)c(/C=C/C(=O)Oc2ccc(C(C)=O)cc2)c1` the inhibition was 64.2%.
`O=C(Cn1c(SCC(=O)N2CCCc3ccccc32)nc2ccccc21)N1CCCC1` gave an inhibition of -11.8%.
`O=C(NNC(=O)C1CCC1)c1ccc(Br)cc1` showed an inhibition of 3.14%.
`O=C(NNC(=O)c1ccc(Br)cc1)c1ccncc1` gave an inhibition of 41.7%.
With `C/C(NC1CCCCC1)=C(/C#N)C(=O)NCCN1CCOCC1` the inhibition was 1.64%.
With `O=[N+]([O-])c1cnc(Nc2ccccc2)nc1Nc1ccccc1` the inhibition was 0.51%.
With `CC(=O)OCC(=O)Nc1ccc([N+](=O)[O-])cc1Cl` the inhibition was -21.2%.
With `Cc1cc(O)c(NC(=O)c2cc([N+](=O)[O-])ccc2Cl)cc1C` the inhibition was 32.1%.
`CN(C)C(=O)Oc1ccc2ccccc2c1Cl` showed an inhibition of 5.7%.
`O=C(CSc1ccccc1F)NCCN1C(=O)CSC1=O` gave an inhibition of -0.52%.
In the case of `O=C(O)CN1C(c2ccccc2)=Nc2ccc(Br)cc2C1c1ccccc1` (centres undefined), the inhibition is reported as -0.36%.
`CCOC(=O)c1cc2c(ccc3ccccc32)oc1=O` showed an inhibition of 74.5%.
`O=C(O)c1cc2c(ccc3ccccc32)oc1=O` gave an inhibition of -4.26%.
With `Cc1cccc(OCC(=O)NCC(C)(C)N2CCOCC2)c1` the inhibition was 5.72%.
With `CCOC(=O)N1CCC(c2[nH][nH]c(=O)c2C)CC1` the inhibition was -7.47%.
`CCCCn1c(=O)c(CCC(=O)OCC(=O)NC(C)c2ccccc2)nc2ccccc21` (centres undefined) gave an inhibition of 55.8%.
Compound `Cc1cccc(-n2c(/C=C/c3ccc([N+](=O)[O-])o3)nc3ccccc3c2=O)c1` has an inhibition of 28.4%.
Compound `Cn1c(/C=C/c2ccccc2[N+](=O)[O-])nc2ccccc2c1=O` has an inhibition of -6.23%.
In the case of `Cc1cc(=O)oc(C)c1C(=O)OCC(=O)c1ccc(Cl)cc1`, the inhibition is reported as 72.7%.
`O=C(NCCCN1CCOCC1)c1cc2ccccc2o1` gave an inhibition of -15.4%.
`O=C1C(c2ccncc2)=C(O)c2ccccc21` gave an inhibition of 26.2%.
Compound `Cc1ccc(C2=C(O)c3ccccc3C(=O)C2=O)cc1` has an inhibition of 71.2%.
Work on `Cc1cccc(NC(=S)N2CCN(c3cc(C)ccc3C)CC2)c1` yielded an inhibition of -5.31%.
Work on `O=c1[nH]c2ccccc2nc1-c1ccccc1` yielded an inhibition of -4.14%.
Compound `O=c1[nH]c2ccccc2nc1-c1ccc(Cl)cc1` has an inhibition of -0.23%.
With `CN(C)CC/C=C1/c2ccccc2Sc2ccc(Cl)cc21` the inhibition was 75.6%.
`CN(C)CC/C=C1/c2cc(F)ccc2Sc2ccc(Cl)cc21` showed an inhibition of 79.7%.
For `Cc1ccc(OCC(=O)N/N=C2/SCC(=O)N2Cc2ccccc2)cc1`, the inhibition was 29.3%.
With `CC(CN1CCN(C/C=C/c2ccccc2)CC1)c1ccccc1` (centres undefined) the inhibition was 2.29%.
Compound `COC(CNC(=O)c1coc2nc3ccccc3nc12)OC` has an inhibition of 5.54%.
In the case of `COC(CNC(=O)c1cccnc1)OC`, the inhibition is reported as -3.72%.
`COc1ccc(Cl)cc1NC(=O)CN(C)C(=O)C12CC3CC(CC(Cl)(C3)C1)C2` gave an inhibition of 41.4%.
With `COc1cccc(NC(=O)CCC(=O)NCc2ccco2)c1` the inhibition was -7.17%.
In the case of `CCOc1ccc(C(=O)NCc2cccs2)cc1`, the inhibition is reported as 44.9%.
For `O=C1c2cccc3cccc(c23)C(=O)N1c1ccccn1`, the inhibition was -12.3%.
In the case of `O=C1c2ccccc2C(=O)N1c1cc([N+](=O)[O-])ccn1`, the inhibition is reported as 4.94%.
Compound `O=C1c2ccc([N+](=O)[O-])cc2C(=O)N1c1ccc(Cl)cn1` has an inhibition of -16.1%.
For `Cc1ccc(N2C(=O)c3cccc4c([N+](=O)[O-])ccc(c34)C2=O)c2cccnc12`, the inhibition was 7.23%.
In the case of `O=C1c2cccc3c([N+](=O)[O-])ccc(c23)C(=O)N1CCc1ccccn1`, the inhibition is reported as 33.7%.
Work on `CC(=O)Nc1cccc2c1C(=O)N(c1ccc(OC(C)=O)cc1)C2=O` yielded an inhibition of 19%.
Compound `Cc1ccc(C(=O)O)cc1N1C(=O)c2cccc3c([N+](=O)[O-])ccc(c23)C1=O` has an inhibition of 3.01%.
With `O=C1c2ccccc2C(=O)N1c1ccc(Cl)cn1` the inhibition was 7.35%.
`COc1ccc(CCN(C)C(=O)CSc2nnc(-c3ccco3)o2)cc1OC` showed an inhibition of -6.6%.
`C=CCn1c(SCC(=O)Nc2ccc(NC(=O)c3ccco3)c(OC)c2)nnc1-c1ccncc1` showed an inhibition of 13.9%.
`Cc1ccccc1OCC(=O)NCCCNC(=O)c1cccnc1` showed an inhibition of -5.91%.
